Source: PubChem BioAssay (EPA / NIEHS)
Where a structure was tested more than once in an assay, its records may differ in their call. The source made the active and inactive calls. Rule for the calls: active = hit-call score of the fitted dose curve at least 0.9, where 1 is the maximum; inactive = score below 0.9.

Assays:
[1] = target: Transcription factor E2F1 (Homo sapiens) (UniProt Q01094); test: ATG_E2F_CIS: Attagene CIS-FACTORIAL HepG2 Assay for human E2F Transcription Factor 1 (AID 2282935); settings: HepG2 Attagene cis-reporter, E2F reporter RNA transcripts; actives raise or lower the signal
In short: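 Fluorescent RT-PCR products, digested with HpaI for 2 h at 37 C, are separated by capillary electrophoresis. Source RNA comes from transfected HepG2 cultures treated for 24 h.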

[2] = ATG_E_Box_CIS: Attagene CIS-FACTORIAL HepG2 Assay for human Enhancer Box (E-box) (AID 2282936); settings: HepG2 E-box cis-reporter transcription, actives raise or lower the signal
In short: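 Fluorescent reporter fragments separated by capillary electrophoresis gave the signal; mRNA came from HepG2 cells transfected with cis-element reporters and treated 24 h. Curves fitted bidirectionally relative to DMSO controls.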

[3] = ATG_M_61_CIS: Attagene CIS-FACTORIAL HepG2 Assay for M61 Transcription Factor (Internal Marker) (AID 2282937); settings: HepG2 Attagene CIS-FACTORIAL M61 internal marker reporter; actives raise or lower the signal
In short: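 Cells were transfected with reporter units under cis-regulatory promoters, treated with chemicals for 24 h, then lysed for RNA. Reporter transcripts were quantified by RT-PCR and capillary electrophoresis, and activity was fitted bidirectionally against DMSO.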

[4] = ATG_EGR_CIS: Attagene CIS-FACTORIAL HepG2 Assay for human Early Growth Response 1 (EGR1) (AID 2282938); settings: HepG2 Attagene CIS-FACTORIAL EGR reporter mRNA; actives raise or lower the signal
In short: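 Endogenous TF activity in HepG2 liver cells was gauged through cis-promoter reporter constructs transiently transfected. After 24 h dosing, reporter mRNA was quantified by RT-PCR and capillary electrophoresis, and curves fitted in both directions versus DMSO.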

[5] = ATG_M_19_CIS: Attagene CIS-FACTORIAL HepG2 Assay for M19 Transcription Factor (Internal Marker) (AID 2282939); settings: HepG2 Attagene CIS-FACTORIAL M19 internal marker reporter; actives raise or lower the signal
In short: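 HepG2 cells transiently transfected with cis-regulated multiple reporter transcription units were dosed for 24 h; reporter mRNA was quantified by RT-PCR, 6-FAM primer-extension labelling, HpaI digestion and capillary electrophoresis, with bidirectional fitting against DMSO baseline.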

[6] = ATG_ERE_CIS: Attagene CIS-FACTORIAL HepG2 Assay for Estrogen Response Element (ERE) (AID 2282940); settings: HepG2 ERE cis-reporter, Attagene RNA transcript; actives raise or lower the signal
In short: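 HepG2 cells transiently transfected with cis-promoter-driven multiplexed reporter transcription units report endogenous TF activity. After 24 h compound exposure, reporter mRNA is quantified by RT-PCR with capillary electrophoresis fluorescence; bidirectional fitting versus DMSO baseline.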

[7] = ATG_Ets_CIS: Attagene CIS-FACTORIAL HepG2 Assay for human Erythroblast Transformation Specific (ETS) (AID 2282941); settings: HepG2 ETS cis-reporter transcription, actives raise or lower the signal
In short: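 Endogenous transcription factor activity read as reporter mRNA via RT-PCR and capillary electrophoresis, with gain or loss fitted bidirectionally against DMSO. Human HepG2 liver cells, transiently transfected CIS reporter constructs, 24 h exposure.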

[8] = target: Hepatocyte nuclear factor 3-beta (Homo sapiens) (UniProt Q9Y261); test: ATG_FoxA2_CIS: Attagene CIS-FACTORIAL HepG2 Assay for human Forkhead box A2 (FOXA2) (AID 2282942); settings: HepG2 cis-reporter transcription factor activity, 24 h; actives raise or lower the signal
In short: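 Endogenous transcription factor activity was read in HepG2 cells carrying transiently transfected cis-promoter reporter units. After 24 h dosing, reporter mRNA was quantified by RT-PCR and capillary electrophoresis, and values fitted bidirectionally versus DMSO.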

[9] = ATG_FoxO_CIS: Attagene CIS-FACTORIAL HepG2 Assay for human Forkhead box O (FoxO) (AID 2282943); settings: HepG2 Attagene cis-reporter, FoxO element, mRNA; actives raise or lower the signal
In short: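 HepG2, transient MRTU transfection (cis element, endogenous TFs). Dose 24 h. TriZol RNA → oligo(dT) RT → PCR → 6-FAM primer extension → HpaI cut → CE. Gain/loss vs DMSO.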

[10] = ATG_GATA_CIS: Attagene CIS-FACTORIAL HepG2 Assay for human GATA Binding Protein (AID 2282944); settings: HepG2 GATA cis-element reporter, Attagene multiplex mRNA; actives raise or lower the signal
In short: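 HepG2 cells transiently transfected with multiplexed cis-element reporter units reflecting endogenous transcription factor activity; reporter mRNA measured after 24 h dosing by RT-PCR, 6-FAM labeling, HpaI digestion and capillary electrophoresis. Bidirectional fitting versus DMSO baseline.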

[11] = ATG_GLI_CIS: Attagene CIS-FACTORIAL HepG2 Assay for human Zinc Finger Protein GLI1 (AID 2282945); settings: HepG2, Attagene cis-factorial reporter mRNA, GLI element; actives raise or lower the signal
In short: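 Bidirectional curve fits relative to DMSO, using reporter mRNA levels from RT-PCR plus capillary electrophoresis. Cells were HepG2 transiently carrying cis-regulated reporter constructs, harvested 24 h after dosing.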

[12] = target: Bile acid receptor (Homo sapiens) (UniProt Q96RI1); test: ATG_IR1_CIS: Attagene CIS-FACTORIAL HepG2 Assay for human Nuclear Receptor Subfamily 1 Group H Member 4 (NR1H4), IR1 submotif (AID 2282946); settings: IR1 reporter transcription, actives raise or lower the signal
In short: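 HepG2 cells transiently transfected with multiplexed cis-element reporter units read endogenous transcription factor activity. After 24 h compound exposure, reporter mRNA was quantified by RT-PCR, fluorescent labelling, HpaI digestion and capillary electrophoresis; bidirectional fitting versus DMSO baseline.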

[13] = ATG_ISRE_CIS: Attagene CIS-FACTORIAL HepG2 Assay for human Interferon Regulatory Factor 1 (IRF1) binding to an Interferon-Stimulated Response Element (ISRE) (AID 2282948); settings: HepG2 ISRE cis-reporter (Attagene), mRNA transcription readout; actives raise or lower the signal
In short: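 Endogenous transcription factor activity read as reporter transcript abundance via RT-PCR and capillary electrophoresis. HepG2 cells transiently transfected, 24 h chemical exposure. Gain or loss fitted against DMSO baseline.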

[14] = ATG_M_32_CIS: Attagene CIS-FACTORIAL HepG2 Assay for M32 Transcription Factor (Internal Marker) (AID 2282949); settings: HepG2 Attagene cis-factorial M32 reporter, mRNA; actives raise or lower the signal;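 note: background control marker of the multiplexed CIS panel rather than a real target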
In short: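 Using DMSO as baseline, bidirectional curve fits were applied to reporter mRNA signals. These came from transiently transfected HepG2 cells exposed for 24 h, with RNA analysed by RT-PCR, FAM primer extension, HpaI digestion and CE.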

[15] = ATG_M_06_CIS: Attagene CIS-FACTORIAL HepG2 Assay for M06 Transcription Factor (Internal Marker) (AID 2282950); settings: HepG2 Attagene CIS-FACTORIAL M06 internal marker reporter; actives raise or lower the signal
In short: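 HepG2 cells transiently transfected with cis-regulated multiple reporter transcription units were exposed to chemical for 24 h; reporter mRNA was quantified by RT-PCR, 6-FAM primer labelling, HpaI digestion and capillary electrophoresis, fitted bidirectionally against DMSO.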

[16] = target: Hypoxia-inducible factor 1-alpha (Homo sapiens) (UniProt Q16665); test: ATG_HIF1a_CIS: Attagene CIS-FACTORIAL HepG2 Assay for human Hypoxia Inducible Factor 1 (HIF1A) (AID 2282951); settings: HepG2 Attagene cis-factorial HIF1a reporter transcription; actives raise or lower the signal
In short: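 Measures endogenous transcription-factor activity through cis-regulated reporter mRNA in HepG2. Cells dosed 24 h; transcripts quantified by RT-PCR with 6-FAM-labelled products separated by capillary electrophoresis; DMSO serves as negative control.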

[17] = target: Hepatocyte nuclear factor 6 (Homo sapiens) (UniProt Q9UBC0); test: ATG_HNF6_CIS: Attagene CIS-FACTORIAL HepG2 Assay for human Hepatocyte Nuclear Factor 6 (HNF6) (AID 2282952); settings: HepG2 Attagene cis-factorial HNF6 reporter transcription; actives raise or lower the signal
In short: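 Endogenous factor activity read in transiently transfected HepG2 via promoter-regulated reporter transcripts. RNA harvested 24 h post-dosing, reverse-transcribed, PCR-amplified, FAM-labelled, HpaI-digested and resolved by capillary electrophoresis; fitted in both directions against DMSO.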

[18] = target: Heat shock factor protein 1 (Homo sapiens) (UniProt Q00613); test: ATG_HSE_CIS: Attagene CIS-FACTORIAL HepG2 Assay for human Heat Shock Transcription Factor 1 (HSE) (AID 2282953); settings: HepG2 HSE cis-reporter, Attagene RNA transcription; actives raise or lower the signal
In short: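 HepG2 cells transiently transfected with multiple reporter transcription units under cis-regulatory promoter control, measuring endogenous transcription factor activity. After 24 h chemical exposure, reporter mRNA quantified by RT-PCR, fluorescent labelling, HpaI digestion and capillary electrophoresis; bidirectional fit versus DMSO.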

[19] = ATG_MRE_CIS: Attagene CIS-FACTORIAL HepG2 Assay for human Metal Responsive Element (MRE) (AID 2282954); settings: HepG2 MRE cis-reporter transcription, Attagene multiplex; actives raise or lower the signal
In short: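 Multiplexed cis-reporter assay in human HepG2 liver cells, 24 h incubation with test chemical. Reporter transcripts measured by RT-PCR and capillary electrophoresis; values from bidirectional curve fitting versus DMSO.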

[20] = ATG_GRE_CIS: Attagene CIS-FACTORIAL HepG2 Assay for human Glucocorticoid Response Elements (GRE) (AID 2282947); settings: HepG2 GRE cis-reporter, Attagene multiplex mRNA; actives raise or lower the signal
In short: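 Multiplexed cis-reporter mRNA induction, HepG2, 24 h post-dose. RT-PCR, FAM-labelled, HpaI-digested amplicons by CE. Bidirectional fit vs DMSO.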

Measured: AC50

Transcription factor E2F1 (Homo sapiens), sequence (Q01094 whole entry, looked up): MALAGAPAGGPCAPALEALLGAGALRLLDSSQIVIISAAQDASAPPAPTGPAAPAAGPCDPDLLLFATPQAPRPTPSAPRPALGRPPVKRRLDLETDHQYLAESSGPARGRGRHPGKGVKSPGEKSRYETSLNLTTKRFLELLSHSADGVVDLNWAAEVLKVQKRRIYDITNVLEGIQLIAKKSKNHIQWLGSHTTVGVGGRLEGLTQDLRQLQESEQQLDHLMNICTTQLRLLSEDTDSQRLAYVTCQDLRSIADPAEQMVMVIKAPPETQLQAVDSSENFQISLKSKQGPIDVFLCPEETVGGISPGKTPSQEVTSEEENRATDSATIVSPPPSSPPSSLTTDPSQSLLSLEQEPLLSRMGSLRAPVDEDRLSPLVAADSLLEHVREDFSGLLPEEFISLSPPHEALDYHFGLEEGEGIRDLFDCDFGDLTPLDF
Hepatocyte nuclear factor 6 (Homo sapiens), sequence (Q9UBC0 whole entry, looked up): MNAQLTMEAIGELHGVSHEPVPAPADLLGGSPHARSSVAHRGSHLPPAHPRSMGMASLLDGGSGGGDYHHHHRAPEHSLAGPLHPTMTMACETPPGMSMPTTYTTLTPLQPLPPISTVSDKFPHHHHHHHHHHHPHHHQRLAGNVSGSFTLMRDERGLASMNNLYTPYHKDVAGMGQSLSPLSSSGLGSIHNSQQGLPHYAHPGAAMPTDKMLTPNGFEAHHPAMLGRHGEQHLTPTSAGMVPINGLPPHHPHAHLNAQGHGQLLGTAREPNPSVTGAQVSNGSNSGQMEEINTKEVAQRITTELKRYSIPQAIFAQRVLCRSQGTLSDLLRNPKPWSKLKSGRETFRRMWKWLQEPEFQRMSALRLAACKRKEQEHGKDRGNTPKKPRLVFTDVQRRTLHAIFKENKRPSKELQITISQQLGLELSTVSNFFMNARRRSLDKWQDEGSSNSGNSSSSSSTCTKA
Bile acid receptor (Homo sapiens), sequence (Q96RI1 whole entry, looked up): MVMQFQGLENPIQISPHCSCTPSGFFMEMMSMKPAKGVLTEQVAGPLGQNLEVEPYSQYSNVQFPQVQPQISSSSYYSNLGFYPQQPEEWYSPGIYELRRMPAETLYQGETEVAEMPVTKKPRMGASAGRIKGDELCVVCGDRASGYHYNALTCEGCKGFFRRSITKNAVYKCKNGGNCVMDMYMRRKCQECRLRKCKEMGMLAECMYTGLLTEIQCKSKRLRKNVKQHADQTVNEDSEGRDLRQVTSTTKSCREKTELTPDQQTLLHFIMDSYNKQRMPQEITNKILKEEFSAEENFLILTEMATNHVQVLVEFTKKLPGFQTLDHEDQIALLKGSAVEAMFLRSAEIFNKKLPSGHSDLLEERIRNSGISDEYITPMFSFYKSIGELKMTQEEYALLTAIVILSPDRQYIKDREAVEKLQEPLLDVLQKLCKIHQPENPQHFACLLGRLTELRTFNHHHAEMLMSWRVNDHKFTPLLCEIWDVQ
Heat shock factor protein 1 (Homo sapiens), sequence (Q00613 whole entry, looked up): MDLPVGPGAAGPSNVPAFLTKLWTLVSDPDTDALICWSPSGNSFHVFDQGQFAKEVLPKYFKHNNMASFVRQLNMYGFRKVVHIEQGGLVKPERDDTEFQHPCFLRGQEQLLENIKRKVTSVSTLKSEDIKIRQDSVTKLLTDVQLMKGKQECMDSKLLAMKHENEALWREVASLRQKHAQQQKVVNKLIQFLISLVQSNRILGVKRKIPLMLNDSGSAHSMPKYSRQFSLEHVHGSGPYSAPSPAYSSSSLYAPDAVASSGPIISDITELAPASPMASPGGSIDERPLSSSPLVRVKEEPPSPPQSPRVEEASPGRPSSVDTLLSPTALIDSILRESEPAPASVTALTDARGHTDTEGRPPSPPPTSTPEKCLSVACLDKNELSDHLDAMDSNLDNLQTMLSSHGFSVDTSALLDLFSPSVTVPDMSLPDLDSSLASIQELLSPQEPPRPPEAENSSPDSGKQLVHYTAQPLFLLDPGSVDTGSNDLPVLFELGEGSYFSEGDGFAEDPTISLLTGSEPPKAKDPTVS
Hypoxia-inducible factor 1-alpha (Homo sapiens), sequence (Q16665 whole entry, looked up): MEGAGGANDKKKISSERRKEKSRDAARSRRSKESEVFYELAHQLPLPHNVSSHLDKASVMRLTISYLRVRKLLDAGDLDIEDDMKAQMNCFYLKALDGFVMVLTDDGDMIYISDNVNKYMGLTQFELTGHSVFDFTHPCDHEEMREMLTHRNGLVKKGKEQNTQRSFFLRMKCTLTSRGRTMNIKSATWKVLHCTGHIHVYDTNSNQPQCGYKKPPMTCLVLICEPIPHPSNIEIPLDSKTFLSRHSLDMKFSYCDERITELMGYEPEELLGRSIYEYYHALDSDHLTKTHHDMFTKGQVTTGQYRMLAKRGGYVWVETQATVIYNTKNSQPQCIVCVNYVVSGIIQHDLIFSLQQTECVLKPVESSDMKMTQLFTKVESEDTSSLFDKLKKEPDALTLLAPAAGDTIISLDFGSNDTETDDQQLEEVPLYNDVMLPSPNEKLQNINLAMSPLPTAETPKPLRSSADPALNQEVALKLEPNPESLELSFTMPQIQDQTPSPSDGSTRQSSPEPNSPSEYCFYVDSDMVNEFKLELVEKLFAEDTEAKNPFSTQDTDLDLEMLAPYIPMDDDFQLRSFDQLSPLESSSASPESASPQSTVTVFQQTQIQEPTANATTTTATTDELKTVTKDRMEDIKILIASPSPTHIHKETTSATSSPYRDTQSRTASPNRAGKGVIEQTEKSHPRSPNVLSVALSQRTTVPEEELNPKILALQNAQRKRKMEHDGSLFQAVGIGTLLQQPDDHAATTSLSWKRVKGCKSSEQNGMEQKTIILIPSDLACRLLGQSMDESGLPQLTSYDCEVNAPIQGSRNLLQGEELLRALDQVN
Hepatocyte nuclear factor 3-beta (Homo sapiens), sequence (Q9Y261 whole entry, looked up): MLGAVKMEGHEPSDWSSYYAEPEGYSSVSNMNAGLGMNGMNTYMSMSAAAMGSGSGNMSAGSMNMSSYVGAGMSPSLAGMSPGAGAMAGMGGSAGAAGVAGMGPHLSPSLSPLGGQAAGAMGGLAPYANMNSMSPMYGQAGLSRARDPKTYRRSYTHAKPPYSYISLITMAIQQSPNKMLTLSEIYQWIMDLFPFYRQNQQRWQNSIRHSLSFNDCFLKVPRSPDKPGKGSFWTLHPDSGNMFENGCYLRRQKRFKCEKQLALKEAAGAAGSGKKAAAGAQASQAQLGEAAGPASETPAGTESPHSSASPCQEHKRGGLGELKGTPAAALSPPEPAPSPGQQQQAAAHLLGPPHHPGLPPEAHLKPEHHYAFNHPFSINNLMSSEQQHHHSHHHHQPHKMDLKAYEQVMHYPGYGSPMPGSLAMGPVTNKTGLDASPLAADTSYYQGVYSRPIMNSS

Nc1ccc(Oc2cccc(Oc3ccc(N)cc3)c2)cc1
inactive: [3] | [6] | [8] | [15] | [17]
active: [1] 33.4 µM | [2] 179 µM | [4] 26.2 µM | [5] 51.5 µM | [7] 112 µM | [9] 163 µM | [10] 135 µM | [11] 178 µM | [12] 24.6 µM | [13] 24.7 µM | [14] 137 µM | [16] 26.9 µM | [18] 160 µM | [19] 64.6 µM

FC(F)(F)C(F)(F)C(F)(F)C(F)(F)CCI
inactive: [1] | [2] | [3] | [4] | [5] | [6] | [7] | [8] | [9] | [10] | [11] | [13] | [14] | [15] | [16] | [17] | [19]
active: [6] 16.3 µM

OCCCC(F)(F)C(F)(F)C(F)(F)C(F)(F)C(F)(F)C(F)(F)C(F)(F)F
inactive: [1] | [2] | [3] | [4] | [5] | [6] | [7] | [8] | [9] | [10] | [11] | [13] | [14] | [15] | [16] | [17] | [18] | [19]
active: [2] 72.9 µM | [4] 80.6 µM | [5] 264 µM | [6] 19.9 µM | [7] 50 µM | [9] 65.3 µM | [10] 78.9 µM | [14] 233 µM | [16] 197 µM | [17] 83 µM | [18] 95.1 µM | [19] 50 µM

CCCCNc1ccccc1
not listed: [20]
inactive: all other assays above

O=C(O)C(F)(F)C(F)(F)OC(F)(F)F
inactive: all assays above

FC(F)(F)C(F)(F)C(F)(F)C(F)(F)C(F)(F)C(F)(F)CC1CO1 (stereo unspecified)
inactive: all assays above
